# HEK293 tox: cytotoxic compounds in HEK 293 cells; HEK 293 viability, ATP luminescence (CellTiter-Glo), 48-72 h; Potency, µM (top dose mostly 115 µM), inactives show at the top dose activity change, negative = cytotoxicity, most hits filed as inhibitors; 6.6% of 94,000 active; note: nearly all actives have a fitted effect of over 60% in size
#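 qHTS cytotoxicity; HEK 293, 250 cells/well; compound pinned; 48 or 72 hr, 37 degree Celsius, 5% CO2, 95% humidity; CellTiter-Glo, 10 min RT; luminescence (ATP).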
# 3T3 cytotox: NIH 3T3 cell cytotoxicity; NIH 3T3 viability, CellTiter-Glo ATP luminescence, 48-72 h; Potency, µM (top dose mostly 96.7 µM), for the others: at the highest dose activity change, negative = cytotoxicity, most hits filed as inhibitors; 4.3% of 94,000 active; AID 1345082; note: nearly all actives have a fitted effect of over 55% in size
#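 Cytotoxicity is measured as loss of cellular ATP: NIH 3T3 cells (400/well) are exposed to compound for 48 or 72 hr at 37 °C, then CellTiter-Glo luminescence is imaged after 10 min at room temperature.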
# Luciferase inh: Photinus pyralis luciferase inhibition | P08659 | purified P. pyralis luciferase, luminescence, biochemical | Potency, µM (series often up to 115 µM), actives largely listed as inhibitors | 2.5% of 76,000 active | AID 1347043; note: nearly all actives have a fitted effect of over 65% in size
#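 Biochemical qHTS: compound (6-point titration) added to 10uM D-luciferin plus 10uM ATP in Tris acetate pH 7.5 buffer with Mg, Tween-20 and BSA, then purified enzyme at 10nM; light output imaged.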
# NPR1 antag: blocks ANP-stimulated signaling of human Npr1 receptor; HEK293 hNpr1 GloSensor cGMP, ANP-stimulated luminescence; Potency, µM (doses to about 46.3 µM), for inactives: at the highest dose activity change, negative = inhibition, hits mostly inhibitors; 1.6% of 76,000 active; calls by dose curve; note: nearly all actives have a fitted effect of over 60% in size
# Target sequence (P16066 whole entry, looked up): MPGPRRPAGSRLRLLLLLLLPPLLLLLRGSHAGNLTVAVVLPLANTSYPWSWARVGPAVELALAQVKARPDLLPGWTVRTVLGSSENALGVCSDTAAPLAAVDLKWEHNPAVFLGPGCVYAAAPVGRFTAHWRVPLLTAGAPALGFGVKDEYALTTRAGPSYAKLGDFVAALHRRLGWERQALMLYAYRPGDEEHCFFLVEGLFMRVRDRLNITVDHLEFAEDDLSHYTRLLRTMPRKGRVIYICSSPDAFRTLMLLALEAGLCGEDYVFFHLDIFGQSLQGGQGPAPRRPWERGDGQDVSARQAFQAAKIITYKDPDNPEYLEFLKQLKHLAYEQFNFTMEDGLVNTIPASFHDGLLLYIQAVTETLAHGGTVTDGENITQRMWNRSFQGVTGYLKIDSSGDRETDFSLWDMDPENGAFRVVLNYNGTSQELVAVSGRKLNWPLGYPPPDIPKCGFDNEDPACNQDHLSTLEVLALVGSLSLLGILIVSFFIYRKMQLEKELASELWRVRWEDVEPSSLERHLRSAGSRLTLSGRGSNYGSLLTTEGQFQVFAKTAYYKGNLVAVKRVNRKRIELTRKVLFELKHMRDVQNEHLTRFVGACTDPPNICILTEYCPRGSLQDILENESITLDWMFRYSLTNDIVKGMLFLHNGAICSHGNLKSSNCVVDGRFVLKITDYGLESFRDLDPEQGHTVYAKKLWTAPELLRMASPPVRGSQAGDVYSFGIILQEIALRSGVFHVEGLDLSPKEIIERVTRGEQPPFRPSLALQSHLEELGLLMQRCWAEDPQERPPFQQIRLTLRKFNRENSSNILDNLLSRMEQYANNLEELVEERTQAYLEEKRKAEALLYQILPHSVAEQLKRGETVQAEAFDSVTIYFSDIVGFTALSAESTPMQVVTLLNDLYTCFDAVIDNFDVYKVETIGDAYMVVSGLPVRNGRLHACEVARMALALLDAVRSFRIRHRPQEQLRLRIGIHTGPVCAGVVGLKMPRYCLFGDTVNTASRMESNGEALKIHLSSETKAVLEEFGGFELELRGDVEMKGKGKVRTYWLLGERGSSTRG
#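 HEK293 cells stably expressing human Npr1 and cGMP GloSensor pGS-40F, loaded 2 h with 2% GloSensor reagent, given compound 30 min at room temperature. Luminescence read before and 20 min after 0.1 nM hNppA.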
# * hit, by the source's call; i = inactive; ? = inconclusive; . = no result given; [ ] = another dose, or the depositor's remark. This is a sample that favours compounds with a hit; in the whole collection about 11% have one here. Unless noted, calls come from the whole dose curve; as a rule, active = well fitted curve in the direction sought with a large enough effect; inconclusive = small, poorly fitted or top-dose-only effect, or another doubt; inactive = no such curve, though single readings can be large; an effect the other way counts as inactive or inconclusive. % is set by controls: 0 for no effect and ±100 for the full control effect; potency is the fitted concentration of half-maximal effect.
SMILES,HEK293 tox,3T3 cytotox,Luciferase inh,NPR1 antag
Cc1nccn1CCN(C)Cc1cc2n(n1)CCNC2,-30.3%,-4.9%,i,-0.9%
COc1ccc(Cl)cc1CN(C)c1cc(C2CC(N)C2)ncn1 (configuration not stated),?,?,i,-4.6%
CN1CCC(Cn2ccc3c(N4CCOCC4)nc(-c4cccc5[nH]ncc45)cc32)CC1,?,44.7µM*,i,1.5%[70.6 µM]
CN(c1ccccc1)c1cc(=O)c2ccnc(NCCc3ccccn3)c2o1,?,25.1µM*,i,0.8%[70.6 µM]
FC(F)(F)c1ccc(-c2cnc([C@@H]3COCCN3Cc3ccccn3)[nH]2)cc1,56.2µM*,39.8µM*,i,-5.9%[70.6 µM]
COC(=O)c1cccc(NC(=O)C2CCc3sc(C(=O)N(C)C)cc3C2)c1 (configuration not stated),44.7µM*,?,i,-4.7%
COc1ccc2c(c1)C=C(CN1CCC(CO)(Cc3ccccc3Cl)CC1)CO2,17.8µM*,?,i,?
O=C(Cc1cccnc1)N1CCC2(CC1)CC(N1CCN(c3ccccn3)CC1)CCO2 (configuration not stated),?,-23.9%,.,.
O=C(NC1CC1)c1cc(-c2ccc(Cl)cc2Cl)c2nncn2n1,-4.9%[172 µM],?,.,.
CCc1ccc(NC(=O)C2CCN(C(=O)c3ncn4c3COC(c3ccc(F)cc3)C4)CC2)cc1 (configuration not stated),-2.4%,i,?,1.8%
O=c1[nH]c(C2CCN(Cc3ccc(Cl)cc3)CC2)nc2ccc(F)cc12,-2.8%,-12.6%,i,-19.3%
O=C(Nc1ncc(-c2ccccc2)c2c1OCC2)c1cn[nH]c1,-0.2%[172 µM],?,i,4.6%[70.6 µM]
Cc1ccc(C2Cn3cnc(C(=O)N4CCC(C(=O)NCCCc5ccccc5)CC4)c3CO2)cc1 (configuration not stated),2.7%,i,31.6µM*,4.5%
OCCC1CN(c2ccc(-c3nc(CCCc4ccccc4)no3)cn2)CCO1 (configuration not stated),50.1µM*,?,i,?
O=C(c1ccc(F)cc1F)N1CCN(c2cc(-c3ccc(F)cc3)[nH]n2)CC1,39.8µM*,?,i,?
CN1CCCC2(C1)CN(Cc1cccnc1)c1ccc(C(=O)Nc3ccccc3)cc12 (configuration not stated),?,89.1µM*,i,4.0%[70.6 µM]
Cc1ccc(NC(=O)c2ccc(CN3C(=O)NC4(CCOCC4)C3=O)cc2)cc1,?,2.6%,15.8µM*,-23.8%
Fc1ccccc1-c1cc2c(ccn2Cc2ccncc2)c(N2CCOCC2)n1,89.1µM*,35.5µM*,i,-0.8%[70.6 µM]
NCc1ccc(-c2ccc(OC(F)(F)F)cc2)cc1,25.1µM*,25.1µM*,.,.
CC#CCn1cc2c3c(cccc31)[C@H](CC(C)C)N[C@H](C(=O)NCc1ccco1)C2,?,89.1µM*,i,-10.0%[70.6 µM]
CC(=O)Nc1cccc(C(=O)NCCn2ccn3nc(-c4ccc(F)cc4)cc3c2=O)c1,44.7µM*,?,20µM*,0.0%
COc1ccc(CN2CCNc3cnc(OCc4cccnc4)cc3C2)cc1,?,-23.5%[138 µM],i,?
O=C(c1ccc(Cl)cc1)N1CCN(c2ccc3nnc(-c4ccccc4)n3n2)CC1,?,44.7µM*,.,.
COc1ccc(CN2CCC3(Cc4ccccc4CNC3=O)C2)cn1 (configuration not stated),-21.3%,-10.9%,.,.
Cc1nn2c(c1-c1ccccc1[S+](C)(=O)[O-])N(C(=O)c1ccccc1)CCC2,-17.4%[172 µM],?,i,-0.2%[70.6 µM]
SMILES,HEK293 tox,3T3 cytotox,Luciferase inh,NPR1 antag
c1ccc2c(c1)CCCN2CCCNc1ncncn1,?,?,i,-1.7%
O=C(c1ccccc1)N1CCCN(CCn2nc3n(c2=O)CCCC3)CC1,-1.3%,-21.1%,.,.
O=C(c1ccc(F)cc1)N1CC(Oc2ccc(-c3nc(-c4ccccc4)no3)cc2)C1,?,-13.2%,i,-11.4%
CC(=O)c1cccc(NC(=O)N2C[C@H](c3nc(-c4ccncc4)no3)[C@@H](C)C2)c1,-29.2%,-21.5%,i,0.6%
Cn1cc(-c2cccc(CCOc3cnc4c(ccn4CC(=O)O)c3)c2)cn1,-0.5%[172 µM],?,70.8µM*,3.0%[70.6 µM]
O=C1COc2ccc(-c3ccc(F)cc3)nc2CN1Cc1ccccc1F,100µM*,?,i,-21.6%[70.6 µM]
COc1ccc(Cn2c(=O)c(C(=O)N3CCN(C(=O)C4CCCC4)CC3)nc3cccnc32)cc1,i,-2.1%,.,.
O=C(NCCc1ccccc1)N1CCC(c2noc(COc3ccc(F)cc3)n2)C1 (configuration not stated),44.7µM*,?,.,.
c1ccc2c(c1)CCN2c1nccnc1OC1CCNC1 (configuration not stated),-35.3%,-12.6%,i,-11.9%
COCc1cc(NCc2cccnc2Oc2cccc(C(F)(F)F)c2)ncn1,50.1µM*,-31.7%,i,-7.3%
Cc1ccc(C(=O)N2CCC(n3cc(-c4nc(-c5ccccc5)no4)nn3)CC2)cc1,?,-16.8%,i,-20.5%
O=C1NCCCC[C@@H]1NCc1ccccc1OCCCCN1CCOCC1,-9.4%,-4.0%,i,5.0%
CC(C)C(=O)NCC12CCCC=C1N(CC1CC1)C(=O)CC2 (configuration not stated),i,-8.8%,.,.
CN(C)c1ccc(CN2CCNc3cc(Nc4ccccc4)ncc3C2)cc1,?,56.2µM*,i,-18.5%[70.6 µM]
O=C(Nc1ccc2c(N3CCOCC3)ncnc2c1)c1ccc(Br)o1,39.8µM*,?,i,2.8%
COCCN1CCCN(C(=O)c2cccc(Cl)c2)c2ccccc21,44.7µM*,?,i,-5.2%
Clc1cccc(-c2cnc([C@@H]3COCCN3Cc3c[nH]c4ccccc34)[nH]2)c1,?,?,i,?
CC(C)(C)C(=O)N1CCCC2(CNc3ncccc3[S+](=O)([O-])N2)C1 (configuration not stated),-14.0%,-17.1%,.,.
CN(C)c1nccnc1OC1CCN(C(=O)CC2CCCC2)C1 (configuration not stated),?,-7.3%,35.5µM*,5.6%
Cc1ccc(-c2cc3c(=O)n(CCNC(=O)c4ccc[nH]c4=O)ccn3n2)cc1C,-7.1%,-17.0%,7.94µM*,-13.9%
CCc1noc(-c2cccn3c(CNC(=O)c4ccc5ccccc5n4)nnc23)n1,35.5µM*,?,i,-6.3%
CCC(=O)Nc1ccc(-c2c(-c3ccc(C)cc3)nn(-c3ccc(F)cc3)c2OC(C)=O)cc1,44.7µM*,28.2µM*,i,-18.3%
COCCN1C(=O)c2cccn2CC1CNC(=O)CCc1ccc(OC)cc1 (configuration not stated),-2.2%,i,.,.
COCCc1noc(-c2nc(-c3ccccc3F)no2)n1,-11.9%,-1.3%,28.2µM*,-2.0%
CCOC(=O)[C@@H]1CN(C(=O)COc2ccccc2)[C@H]2c3ccc(OC)cc3O[C@@H]12,-9.7%,?,.,.
COc1cccc(C(=O)N2CCCC(n3cc(-c4nc(C(C)C)no4)nn3)C2)c1 (configuration not stated),-21.6%,-15.8%,i,1.0%
